Reference: the supplement of paper PMC10849652
About 8,800 targets were measured; listed, in parts, are those with a hit and a random draw of the rest. About 0.5% of all pairs of compound and target were hits.

Tests used:
Test in all cases: log2 fold change, soluble protein after heating vs DMSO (PISA); higher = thermal stabilisation; K562 lysate, 10 uM; active = over 0.2 and 3.5 SD of the protein, either way, in both replicates (recomputed)
ibrutinib = compound: C=CC(=O)N1CCC[C@@H](n2nc(-c3ccc(Oc4ccccc4)cc3)c3c(N)ncnc32)C1 [ibrutinib]
In short: (§1)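 Quantification was by TMTpro 16plex LC-MS/MS with equalised channel sums, applied to the supernatant after 21,000xg for 90 min. Samples were crude K562 extract at 1 mg/mL protein in PBS pH 7.4 with 1 mM MgCl2, treated with 10 μM compound for 30 min, heated for 3 min across 48°C-58°C, pooled and brought to 0.5% NP-40 at 4°C. Values are log-two fold changes in thermal stability relative to solvent controls, from duplicates.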

[1] = compound: CC(=O)c1cnc2ccc(-c3cc(Cl)c(O)c(Cl)c3)nc2c1N[C@H]1CC[C@H](CN(C)C)CC1
In short: as §1

ralimetinib = compound: CC(C)(C)Cn1c(N)nc2ccc(-c3[nH]c(C(C)(C)C)nc3-c3ccc(F)cc3)nc21 [ralimetinib]
In short: as §1

[2] = compound: CC(C)(O)CC(=O)NCCn1ccc2ncnc(Nc3ccc(Oc4cccc(C(F)(F)F)c4)c(Cl)c3)c21
In short: as §1

[3] = compound: CC(C)C1=C2N=C(C=C(N2N=C1)NCC3=CC=CC=C3)NCCCCCCN
In short: as §1

[4] = compound: CC1=C(C(CC(=O)N1)C2=CC=C(C=C2)C(F)(F)F)C(=O)NC3=C(C=C4C(=C3)C=NN4)F
In short: as §1

[5] = compound: CC1=C(C2=C(C=C1)C(=O)C3=CC=CC=C3N2CCCN)C
In short: as §1

[6] = compound: CC1=C(C=C(C=C1)NC(=O)C2=CC(=CC=C2)C(C)(C)C#N)NC3=CC4=C(C=C3)N=CN(C4=O)C
In short: as §1

[7] = compound: CC1=C(C=C(C=C1)NC(=O)C2=CC(=CC=C2)N(C)C)NC(=O)C3=CC=C(C=C3)O
In short: as §1

[8] = compound: CC1=CC=C(C=C1)SC2=C3C=C(SC3=CN=C2)C(=O)N
In short: as §1

Measured: log2 fold change

ORC5 (UniProt O43913)
Chain of UniProt O43913 (O43913 whole entry, looked up): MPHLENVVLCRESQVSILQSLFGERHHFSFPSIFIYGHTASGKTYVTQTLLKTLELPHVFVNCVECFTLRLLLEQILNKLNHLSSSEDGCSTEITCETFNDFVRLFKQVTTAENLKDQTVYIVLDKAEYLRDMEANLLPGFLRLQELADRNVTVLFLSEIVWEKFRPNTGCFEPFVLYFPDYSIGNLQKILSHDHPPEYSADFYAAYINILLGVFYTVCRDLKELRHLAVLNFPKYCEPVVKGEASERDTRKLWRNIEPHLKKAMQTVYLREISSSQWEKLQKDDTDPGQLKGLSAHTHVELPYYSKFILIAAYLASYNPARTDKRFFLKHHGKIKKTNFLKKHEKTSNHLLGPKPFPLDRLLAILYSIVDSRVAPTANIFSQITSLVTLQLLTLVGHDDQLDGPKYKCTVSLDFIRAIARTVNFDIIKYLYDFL
inactive: ibrutinib 0.05 | [1] 0 | ralimetinib 0.047 | [2] -0.001 | [3] 0.022 | [4] -0.027 | [5] -0.008 | [6] 0.012 | [7] 0.053 | [8] -0.007

MYCBP2 (UniProt O75592)
inactive: ibrutinib 0.014 | [1] -0.027 | ralimetinib 0.033 | [2] -0.085 | [3] 0.014 | [4] 0.016 | [5] -0.028 | [6] 0.028 | [7] 0.036 | [8] -0.033

NUP160 (UniProt Q12769)
inactive: ibrutinib 0.063 | [1] -0.007 | ralimetinib 0.062 | [2] 0.017 | [3] -0.021 | [4] 0.01 | [5] 0.005 | [6] 0.012 | [7] -0.021 | [8] 0.001

MTHFD1, A0A384N5Y3
inactive: ibrutinib -0.014 | [1] -0.001 | ralimetinib 0.028 | [2] 0.028 | [3] 0.03 | [4] -0.033 | [5] -0.032 | [6] 0.003 | [7] 0.047 | [8] 0.014

MYH11 isoform 2 (UniProt P35749)
inactive: ibrutinib -0.051 | [1] -0.011 | ralimetinib -0.094 | [2] -0.043 | [3] 0.013 | [4] -0.019 | [5] -0.007 | [6] -0.043 | [7] 0 | [8] -0.004

NLRP2 (UniProt Q9NX02)
inactive: ibrutinib -0.007 | [1] -0.007 | ralimetinib 0.036 | [2] 0.021 | [3] -0.008 | [4] 0.007 | [5] 0.009 | [6] 0.003 | [7] 0.021 | [8] 0.021

NIT2 (UniProt Q9NQR4)
Chain of UniProt Q9NQR4 (Q9NQR4 whole entry, looked up): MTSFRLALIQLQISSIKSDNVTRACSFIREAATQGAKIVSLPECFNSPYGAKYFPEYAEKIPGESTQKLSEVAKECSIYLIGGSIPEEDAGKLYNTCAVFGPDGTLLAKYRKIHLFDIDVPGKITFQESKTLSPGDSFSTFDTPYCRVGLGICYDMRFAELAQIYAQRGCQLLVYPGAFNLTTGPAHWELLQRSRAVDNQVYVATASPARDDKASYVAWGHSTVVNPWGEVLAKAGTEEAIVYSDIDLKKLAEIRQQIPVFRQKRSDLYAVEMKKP
inactive: ibrutinib 0.026 | [1] 0.014 | ralimetinib -0.038 | [2] -0.041 | [3] 0.014 | [4] 0.017 | [5] 0.014 | [6] 0.017 | [7] 0.019 | [8] 0

NAP1L5 (UniProt Q96NT1)
Chain of UniProt Q96NT1 (Q96NT1 whole entry, looked up): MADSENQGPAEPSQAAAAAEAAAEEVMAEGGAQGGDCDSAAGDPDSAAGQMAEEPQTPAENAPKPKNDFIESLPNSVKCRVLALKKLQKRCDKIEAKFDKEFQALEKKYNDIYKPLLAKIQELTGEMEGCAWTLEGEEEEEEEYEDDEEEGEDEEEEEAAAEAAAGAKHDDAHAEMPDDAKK
inactive: ibrutinib -0.056 | [1] 0.018 | ralimetinib -0.034 | [2] 0.034 | [3] -0.037 | [4] -0.036 | [5] -0.045 | [6] -0.13 | [7] -0.036 | [8] -0.009

NUP93 (UniProt Q8N1F7)
Chain of UniProt Q8N1F7 (Q8N1F7 whole entry, looked up): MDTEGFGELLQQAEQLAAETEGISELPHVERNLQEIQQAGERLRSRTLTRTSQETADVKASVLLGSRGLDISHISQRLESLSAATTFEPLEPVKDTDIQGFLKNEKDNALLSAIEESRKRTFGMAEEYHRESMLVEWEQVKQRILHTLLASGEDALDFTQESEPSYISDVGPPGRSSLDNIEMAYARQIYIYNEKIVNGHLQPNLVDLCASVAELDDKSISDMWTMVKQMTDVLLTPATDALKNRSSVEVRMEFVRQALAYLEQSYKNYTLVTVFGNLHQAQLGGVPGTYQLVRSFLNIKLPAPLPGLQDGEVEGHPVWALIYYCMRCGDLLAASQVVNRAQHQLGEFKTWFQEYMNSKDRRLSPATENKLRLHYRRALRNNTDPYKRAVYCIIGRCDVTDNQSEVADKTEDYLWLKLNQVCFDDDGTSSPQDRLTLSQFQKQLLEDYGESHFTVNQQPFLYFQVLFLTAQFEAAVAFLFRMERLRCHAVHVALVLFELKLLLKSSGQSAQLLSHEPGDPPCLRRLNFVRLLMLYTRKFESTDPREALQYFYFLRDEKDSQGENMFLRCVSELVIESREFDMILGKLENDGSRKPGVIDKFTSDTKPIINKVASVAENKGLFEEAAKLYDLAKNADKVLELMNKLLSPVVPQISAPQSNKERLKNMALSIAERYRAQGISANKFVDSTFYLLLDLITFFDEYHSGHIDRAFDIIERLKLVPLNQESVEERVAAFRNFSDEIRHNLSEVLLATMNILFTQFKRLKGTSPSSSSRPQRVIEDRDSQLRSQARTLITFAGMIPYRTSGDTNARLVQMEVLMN
inactive: ibrutinib -0.013 | [1] 0.007 | ralimetinib 0.036 | [2] -0.015 | [3] 0 | [4] 0.027 | [5] 0.019 | [6] -0.029 | [7] 0.036 | [8] 0

NUDT5 (UniProt Q9UKK9)
inactive: ibrutinib 0.059 | [1] -0.008 | ralimetinib -0.047 | [2] -0.05 | [3] -0.047 | [4] -0.007 | [5] -0.002 | [6] 0.006 | [7] -0.014 | [8] -0.042

NUP98 (UniProt P52948)
inactive: ibrutinib -0.01 | [1] 0.047 | ralimetinib 0.047 | [2] 0.022 | [3] -0.037 | [4] 0.034 | [5] 0.029 | [6] -0.022 | [7] 0.008 | [8] -0.017

NT5DC2 isoform 2 (UniProt Q9H857)
Chain of UniProt Q9H857 (Q9H857 whole entry, looked up): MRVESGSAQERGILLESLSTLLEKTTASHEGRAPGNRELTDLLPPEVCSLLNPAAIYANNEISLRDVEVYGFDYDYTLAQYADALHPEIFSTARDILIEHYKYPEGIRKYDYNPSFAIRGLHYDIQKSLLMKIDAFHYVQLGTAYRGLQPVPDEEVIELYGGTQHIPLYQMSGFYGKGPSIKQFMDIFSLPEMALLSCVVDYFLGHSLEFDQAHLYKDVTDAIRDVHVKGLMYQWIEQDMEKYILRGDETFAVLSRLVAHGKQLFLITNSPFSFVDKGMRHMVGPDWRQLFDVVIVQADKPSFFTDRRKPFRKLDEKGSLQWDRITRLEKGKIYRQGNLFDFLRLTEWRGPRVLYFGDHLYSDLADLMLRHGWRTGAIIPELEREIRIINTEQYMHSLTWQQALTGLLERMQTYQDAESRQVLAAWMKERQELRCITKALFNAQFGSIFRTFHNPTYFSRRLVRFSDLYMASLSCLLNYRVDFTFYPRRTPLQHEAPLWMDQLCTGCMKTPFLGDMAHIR
inactive: ibrutinib 0 | [1] -0.066 | ralimetinib -0.015 | [2] -0.026 | [3] 0 | [4] -0.002 | [5] -0.015 | [6] 0.008 | [7] 0.04 | [8] -0.025

PAK1 (UniProt Q13153)
inactive: ibrutinib 0.067 | [1] -0.011 | ralimetinib 0.001 | [2] 0.004 | [3] -0.108 | [4] -0.003 | [5] -0.018 | [6] 0.041 | [7] 0.008 | [8] 0.009

NCKAP1L (UniProt P55160)
inactive: ibrutinib -0.18 | [1] 0.021 | ralimetinib 0.025 | [2] -0.04 | [3] -0.111 | [4] -0.051 | [5] -0.089 | [6] -0.012 | [7] 0.04 | [8] 0.025

MRPS18A isoform 2 (UniProt Q9NVS2)
inactive: ibrutinib -0.015 | [1] 0.006 | ralimetinib -0.015 | [2] -0.002 | [3] -0.046 | [4] 0.034 | [5] -0.131 | [6] 0.016 | [7] 0.043 | [8] -0.003

NEDD8 (UniProt Q15843)
Chain of UniProt Q15843 (Q15843 whole entry, looked up): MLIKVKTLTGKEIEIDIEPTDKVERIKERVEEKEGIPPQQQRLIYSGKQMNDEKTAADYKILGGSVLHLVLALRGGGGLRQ
inactive: ibrutinib 0.059 | [1] -0.013 | ralimetinib -0.001 | [2] 0 | [3] 0.011 | [4] -0.01 | [5] 0.005 | [6] 0.077 | [7] 0.025 | [8] -0.029

PARP14 (UniProt Q460N5)
inactive: ibrutinib 0.029 | [1] -0.051 | ralimetinib -0.03 | [2] 0.015 | [3] 0.074 | [4] 0.049 | [5] 0.011 | [6] -0.007 | [7] 0.002 | [8] -0.135

MTA1 (UniProt Q13330)
inactive: ibrutinib -0.018 | [1] -0.025 | ralimetinib 0.001 | [2] 0.006 | [3] -0.007 | [4] -0.004 | [5] 0 | [6] -0.008 | [7] 0.034 | [8] -0.018

MYCBP (UniProt Q99417)
Chain of UniProt Q99417 (Q99417 whole entry, looked up): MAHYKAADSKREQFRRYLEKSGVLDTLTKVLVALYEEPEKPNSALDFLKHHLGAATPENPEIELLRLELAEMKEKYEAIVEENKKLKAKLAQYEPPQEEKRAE
inactive: ibrutinib 0.188 | [1] -0.009 | ralimetinib 0.021 | [2] -0.04 | [3] 0.002 | [4] -0.007 | [5] -0.017 | [6] 0.032 | [7] -0.002 | [8] -0.009

NBN (UniProt O60934)
inactive: ibrutinib 0.016 | [1] -0.003 | ralimetinib 0.014 | [2] 0.01 | [3] -0.016 | [4] -0.007 | [5] -0.015 | [6] -0.021 | [7] 0.022 | [8] -0.016

NFATC2 (UniProt Q13469)
Chain of UniProt Q13469 (Q13469 whole entry, looked up): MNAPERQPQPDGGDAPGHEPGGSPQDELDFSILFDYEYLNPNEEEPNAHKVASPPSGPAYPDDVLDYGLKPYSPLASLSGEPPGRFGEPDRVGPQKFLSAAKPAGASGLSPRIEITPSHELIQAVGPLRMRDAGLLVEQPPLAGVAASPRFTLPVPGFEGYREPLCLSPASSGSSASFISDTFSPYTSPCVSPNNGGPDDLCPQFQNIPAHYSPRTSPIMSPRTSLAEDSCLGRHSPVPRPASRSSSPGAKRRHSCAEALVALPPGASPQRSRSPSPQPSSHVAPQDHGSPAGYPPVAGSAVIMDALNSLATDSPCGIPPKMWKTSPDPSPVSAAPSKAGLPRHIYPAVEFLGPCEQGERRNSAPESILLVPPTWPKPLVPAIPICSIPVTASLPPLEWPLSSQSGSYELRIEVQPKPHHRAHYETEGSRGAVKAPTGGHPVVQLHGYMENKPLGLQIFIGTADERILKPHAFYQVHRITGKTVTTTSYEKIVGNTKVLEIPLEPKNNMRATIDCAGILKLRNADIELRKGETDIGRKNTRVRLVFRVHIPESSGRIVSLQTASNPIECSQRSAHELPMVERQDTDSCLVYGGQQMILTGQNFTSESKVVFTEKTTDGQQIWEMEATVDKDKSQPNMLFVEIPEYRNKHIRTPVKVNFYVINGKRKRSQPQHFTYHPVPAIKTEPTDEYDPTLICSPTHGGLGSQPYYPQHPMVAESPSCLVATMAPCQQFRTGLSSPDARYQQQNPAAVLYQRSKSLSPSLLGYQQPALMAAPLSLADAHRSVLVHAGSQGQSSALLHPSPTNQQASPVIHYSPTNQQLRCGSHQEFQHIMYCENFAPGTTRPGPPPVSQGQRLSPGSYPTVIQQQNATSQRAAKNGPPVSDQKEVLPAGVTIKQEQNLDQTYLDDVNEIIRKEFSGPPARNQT
inactive: ibrutinib 0.012 | [1] 0.039 | ralimetinib -0.022 | [2] -0.061 | [3] 0.026 | [4] 0.004 | [5] -0.018 | [6] -0.026 | [7] 0.033 | [8] -0.031

NUSAP1 (UniProt Q9BXS6)
inactive: ibrutinib -0.003 | [1] -0.022 | ralimetinib 0.023 | [2] -0.014 | [3] -0.006 | [4] -0.02 | [5] -0.017 | [6] -0.004 | [7] 0.016 | [8] -0.023

PANK1 (UniProt Q8TE04)
inactive: ibrutinib -0.031 | [1] -0.007 | ralimetinib 0.04 | [2] -0.003 | [3] -0.079 | [4] 0.045 | [5] -0.068 | [6] -0.035 | [7] -0.025 | [8] 0.064

NUMB (UniProt P49757)
inactive: ibrutinib 0.03 | [1] 0.005 | ralimetinib 0.021 | [2] -0.055 | [3] 0.003 | [4] -0.007 | [5] -0.015 | [6] 0.081 | [7] 0.004 | [8] -0.005

NADK2 (UniProt Q4G0N4)
inactive: ibrutinib -0.017 | [1] -0.006 | ralimetinib 0.005 | [2] -0.03 | [3] -0.02 | [4] -0.007 | [5] 0.008 | [6] 0.024 | [7] 0.023 | [8] 0.042

MRPS12 (UniProt O15235)
inactive: ibrutinib -0.003 | [1] -0.008 | ralimetinib 0.011 | [2] -0.067 | [3] 0.007 | [4] -0.004 | [5] -0.138 | [6] 0.003 | [7] -0.028 | [8] -0.02

NCAPD2 (UniProt Q15021)
inactive: ibrutinib -0.019 | [1] -0.019 | ralimetinib 0.03 | [2] -0.012 | [3] -0.031 | [4] 0.022 | [5] -0.003 | [6] 0.016 | [7] 0.036 | [8] -0.005

NEBL isoform 2 (UniProt O76041)
inactive: ibrutinib -0.04 | [1] 0.015 | ralimetinib -0.038 | [2] 0.027 | [3] 0.027 | [4] -0.012 | [5] -0.028 | [6] 0 | [7] 0.011 | [8] -0.013

NELFCD (UniProt Q8IXH7)
Chain of UniProt Q8IXH7 (Q8IXH7 whole entry, looked up): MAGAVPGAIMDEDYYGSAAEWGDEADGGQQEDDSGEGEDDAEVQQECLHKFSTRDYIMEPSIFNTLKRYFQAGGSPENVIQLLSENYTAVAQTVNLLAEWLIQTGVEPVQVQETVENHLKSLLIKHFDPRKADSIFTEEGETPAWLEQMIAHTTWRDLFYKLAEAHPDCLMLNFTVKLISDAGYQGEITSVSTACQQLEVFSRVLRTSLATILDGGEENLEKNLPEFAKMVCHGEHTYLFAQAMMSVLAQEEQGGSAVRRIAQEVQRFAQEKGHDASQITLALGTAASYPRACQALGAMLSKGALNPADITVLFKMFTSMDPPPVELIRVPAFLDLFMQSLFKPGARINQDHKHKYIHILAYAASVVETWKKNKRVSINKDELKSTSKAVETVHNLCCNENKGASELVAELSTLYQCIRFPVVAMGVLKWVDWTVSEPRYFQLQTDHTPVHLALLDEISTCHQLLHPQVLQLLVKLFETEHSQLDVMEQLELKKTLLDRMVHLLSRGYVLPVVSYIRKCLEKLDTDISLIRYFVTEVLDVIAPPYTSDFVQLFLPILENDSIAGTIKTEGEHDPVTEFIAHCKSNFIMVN
inactive: ibrutinib 0.039 | [1] 0.013 | ralimetinib 0.019 | [2] -0.043 | [3] 0.009 | [4] 0.007 | [5] 0.013 | [6] 0.011 | [7] 0.049 | [8] -0.02

NFATC1 (UniProt O95644)
Chain of UniProt O95644 (O95644 whole entry, looked up): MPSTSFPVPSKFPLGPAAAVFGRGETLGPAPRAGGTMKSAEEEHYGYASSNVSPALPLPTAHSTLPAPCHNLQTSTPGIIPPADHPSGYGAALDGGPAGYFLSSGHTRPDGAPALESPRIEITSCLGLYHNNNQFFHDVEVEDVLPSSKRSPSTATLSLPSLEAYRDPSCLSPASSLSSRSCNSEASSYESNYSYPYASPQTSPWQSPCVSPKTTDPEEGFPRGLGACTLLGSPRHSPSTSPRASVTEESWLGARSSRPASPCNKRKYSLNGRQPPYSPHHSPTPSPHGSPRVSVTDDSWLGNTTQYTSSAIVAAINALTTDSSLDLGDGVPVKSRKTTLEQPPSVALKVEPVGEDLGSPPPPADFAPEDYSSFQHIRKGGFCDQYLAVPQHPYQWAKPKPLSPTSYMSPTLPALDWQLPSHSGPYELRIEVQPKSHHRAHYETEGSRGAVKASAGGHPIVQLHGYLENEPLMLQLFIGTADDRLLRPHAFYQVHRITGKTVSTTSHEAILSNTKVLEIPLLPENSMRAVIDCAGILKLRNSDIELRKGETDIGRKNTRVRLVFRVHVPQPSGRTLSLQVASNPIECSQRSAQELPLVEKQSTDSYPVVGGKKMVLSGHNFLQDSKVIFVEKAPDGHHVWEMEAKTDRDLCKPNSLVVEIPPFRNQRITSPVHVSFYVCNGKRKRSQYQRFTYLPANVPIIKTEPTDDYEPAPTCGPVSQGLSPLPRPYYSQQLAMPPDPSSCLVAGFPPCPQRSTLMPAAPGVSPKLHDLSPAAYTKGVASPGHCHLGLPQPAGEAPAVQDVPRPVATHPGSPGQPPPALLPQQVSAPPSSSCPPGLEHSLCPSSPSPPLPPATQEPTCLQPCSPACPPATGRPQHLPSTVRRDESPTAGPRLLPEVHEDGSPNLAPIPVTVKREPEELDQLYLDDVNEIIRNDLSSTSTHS
inactive: ibrutinib 0.011 | [1] 0.06 | ralimetinib -0.004 | [2] -0.067 | [3] -0.038 | [4] 0.031 | [5] -0.047 | [6] 0.094 | [7] -0.015 | [8] -0.052
